According to the supplement of paper PMC10849652:
Targets with a hit are over-represented here; the source holds about 8,800 in all. About 0.5% of all pairs of compound and target were hits. A number with no mark means an inactive call.

compound: CC1=C2C(=CC=C1)N=C(N(C2=O)C3=CC=CC=C3C)CN4C=NC5=C(N=CN=C54)N; assay: log2 fold change, soluble protein after heating vs DMSO (PISA); higher = thermal stabilisation; K562 lysate, 10 uM; active = over 0.2 and 3.5 SD of the protein, either way, in both replicates (recomputed)
Outline: (§1)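 Following dounce homogenisation of K562 pellets in PBS pH 7.4 with 1 mM MgCl2, crude extract at 1 mg/mL protein was incubated for 30 min with 10 μM compound. Aliquots were then heated for 3 min over 48°C-58°C and pooled, NP-40 was added to 0.5% at 4°C, and soluble protein was recovered as the supernatant at 21,000xg for 90 min. Channel-sum-equalised TMTpro 16plex LC-MS/MS quantified this protein. Each value, from duplicates, is a log-two fold change in thermal stability relative to solvent controls.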

UniProt O60566, sequence (O60566 whole entry, looked up): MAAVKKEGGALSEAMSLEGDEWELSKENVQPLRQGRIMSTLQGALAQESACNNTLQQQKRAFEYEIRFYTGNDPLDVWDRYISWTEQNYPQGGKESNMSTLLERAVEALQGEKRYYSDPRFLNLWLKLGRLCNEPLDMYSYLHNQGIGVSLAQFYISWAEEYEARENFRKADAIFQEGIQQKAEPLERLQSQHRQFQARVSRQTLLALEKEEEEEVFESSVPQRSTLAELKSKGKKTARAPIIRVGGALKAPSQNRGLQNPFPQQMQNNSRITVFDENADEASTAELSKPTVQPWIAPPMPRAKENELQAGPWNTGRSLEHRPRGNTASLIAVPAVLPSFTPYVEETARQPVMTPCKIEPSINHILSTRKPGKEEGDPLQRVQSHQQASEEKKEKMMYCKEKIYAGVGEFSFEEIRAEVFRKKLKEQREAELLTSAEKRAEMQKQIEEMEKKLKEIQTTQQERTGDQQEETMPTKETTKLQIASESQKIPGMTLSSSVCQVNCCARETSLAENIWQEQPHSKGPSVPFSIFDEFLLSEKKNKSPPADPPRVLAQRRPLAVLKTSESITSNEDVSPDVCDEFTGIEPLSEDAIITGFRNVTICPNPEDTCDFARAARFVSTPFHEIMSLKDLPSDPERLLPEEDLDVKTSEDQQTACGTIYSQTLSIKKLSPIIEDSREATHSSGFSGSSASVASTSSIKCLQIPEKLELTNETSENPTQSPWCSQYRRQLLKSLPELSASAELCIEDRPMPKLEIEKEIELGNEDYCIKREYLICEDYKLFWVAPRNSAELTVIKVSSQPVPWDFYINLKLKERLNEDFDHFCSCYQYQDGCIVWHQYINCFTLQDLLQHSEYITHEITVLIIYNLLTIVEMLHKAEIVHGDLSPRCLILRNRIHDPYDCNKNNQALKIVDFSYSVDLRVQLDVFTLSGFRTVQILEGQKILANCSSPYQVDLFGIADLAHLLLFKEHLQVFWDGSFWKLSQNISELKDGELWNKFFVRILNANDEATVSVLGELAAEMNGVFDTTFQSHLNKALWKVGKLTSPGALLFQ
UniProt Q8N5I9, sequence (Q8N5I9 whole entry, looked up): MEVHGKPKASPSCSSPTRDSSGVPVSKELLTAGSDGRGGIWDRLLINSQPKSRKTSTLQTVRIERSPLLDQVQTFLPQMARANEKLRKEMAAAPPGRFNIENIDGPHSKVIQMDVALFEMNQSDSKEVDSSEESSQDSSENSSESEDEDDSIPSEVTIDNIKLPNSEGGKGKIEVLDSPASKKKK
UniProt P45973, sequence (P45973 whole entry, looked up): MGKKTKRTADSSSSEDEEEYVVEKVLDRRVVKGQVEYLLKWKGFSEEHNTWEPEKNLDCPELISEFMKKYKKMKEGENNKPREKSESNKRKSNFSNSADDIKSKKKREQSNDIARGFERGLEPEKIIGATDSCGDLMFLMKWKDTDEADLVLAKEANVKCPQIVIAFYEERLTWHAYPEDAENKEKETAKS
UniProt Q9Y6K0, sequence (Q9Y6K0 whole entry, looked up): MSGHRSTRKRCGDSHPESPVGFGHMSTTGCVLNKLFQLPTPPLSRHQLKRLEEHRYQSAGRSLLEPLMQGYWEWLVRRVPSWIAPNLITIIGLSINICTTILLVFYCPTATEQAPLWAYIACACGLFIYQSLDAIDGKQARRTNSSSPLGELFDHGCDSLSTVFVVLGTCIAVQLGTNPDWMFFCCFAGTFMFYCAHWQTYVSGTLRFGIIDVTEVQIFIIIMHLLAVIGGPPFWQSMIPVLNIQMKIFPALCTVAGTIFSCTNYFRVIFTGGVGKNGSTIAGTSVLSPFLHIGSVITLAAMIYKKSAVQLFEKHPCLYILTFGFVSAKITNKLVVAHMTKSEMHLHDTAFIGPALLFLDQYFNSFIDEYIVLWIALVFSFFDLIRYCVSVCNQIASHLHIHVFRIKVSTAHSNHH
UniProt Q6ZU80, sequence (Q6ZU80 whole entry, looked up): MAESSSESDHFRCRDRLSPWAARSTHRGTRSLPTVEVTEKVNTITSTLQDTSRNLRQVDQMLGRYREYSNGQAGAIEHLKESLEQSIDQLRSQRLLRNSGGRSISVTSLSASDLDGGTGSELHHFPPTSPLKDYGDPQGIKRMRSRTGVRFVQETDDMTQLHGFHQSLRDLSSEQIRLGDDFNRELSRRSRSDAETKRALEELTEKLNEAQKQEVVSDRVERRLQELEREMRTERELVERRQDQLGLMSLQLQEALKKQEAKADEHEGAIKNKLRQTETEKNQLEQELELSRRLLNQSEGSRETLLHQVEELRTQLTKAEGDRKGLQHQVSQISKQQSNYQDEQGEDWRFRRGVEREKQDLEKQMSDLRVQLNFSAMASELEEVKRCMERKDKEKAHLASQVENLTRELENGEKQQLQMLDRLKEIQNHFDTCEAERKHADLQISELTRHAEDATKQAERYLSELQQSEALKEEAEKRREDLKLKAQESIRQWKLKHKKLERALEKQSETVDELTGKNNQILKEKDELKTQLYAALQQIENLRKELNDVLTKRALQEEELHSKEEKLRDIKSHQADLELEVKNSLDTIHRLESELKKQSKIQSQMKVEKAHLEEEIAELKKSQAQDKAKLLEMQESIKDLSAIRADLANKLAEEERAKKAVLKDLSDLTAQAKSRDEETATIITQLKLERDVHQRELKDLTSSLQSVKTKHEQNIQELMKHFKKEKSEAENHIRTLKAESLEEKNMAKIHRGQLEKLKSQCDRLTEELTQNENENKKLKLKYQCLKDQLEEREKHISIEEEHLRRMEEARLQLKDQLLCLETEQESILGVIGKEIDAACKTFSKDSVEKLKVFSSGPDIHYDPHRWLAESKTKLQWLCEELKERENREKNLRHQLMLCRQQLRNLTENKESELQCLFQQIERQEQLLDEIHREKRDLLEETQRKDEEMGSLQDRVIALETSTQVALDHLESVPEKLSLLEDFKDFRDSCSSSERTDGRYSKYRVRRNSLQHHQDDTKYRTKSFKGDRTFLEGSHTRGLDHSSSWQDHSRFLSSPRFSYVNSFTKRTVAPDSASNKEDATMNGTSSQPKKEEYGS
UniProt P40227, sequence (P40227 whole entry, looked up): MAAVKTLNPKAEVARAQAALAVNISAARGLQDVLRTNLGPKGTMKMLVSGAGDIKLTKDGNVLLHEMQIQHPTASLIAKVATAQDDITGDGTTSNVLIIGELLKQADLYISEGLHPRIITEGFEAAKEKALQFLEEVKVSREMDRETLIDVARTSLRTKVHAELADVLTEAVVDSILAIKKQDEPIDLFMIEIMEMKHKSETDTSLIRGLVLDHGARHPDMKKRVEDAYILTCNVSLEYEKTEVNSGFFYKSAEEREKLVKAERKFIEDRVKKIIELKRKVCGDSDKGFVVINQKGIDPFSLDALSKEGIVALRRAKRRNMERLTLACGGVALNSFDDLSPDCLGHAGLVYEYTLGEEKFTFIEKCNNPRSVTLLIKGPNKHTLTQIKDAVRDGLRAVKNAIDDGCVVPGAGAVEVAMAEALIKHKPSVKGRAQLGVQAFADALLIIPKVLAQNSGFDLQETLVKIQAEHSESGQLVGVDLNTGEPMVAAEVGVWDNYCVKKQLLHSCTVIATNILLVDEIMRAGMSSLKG
UniProt Q06187, sequence (Q06187 whole entry, looked up): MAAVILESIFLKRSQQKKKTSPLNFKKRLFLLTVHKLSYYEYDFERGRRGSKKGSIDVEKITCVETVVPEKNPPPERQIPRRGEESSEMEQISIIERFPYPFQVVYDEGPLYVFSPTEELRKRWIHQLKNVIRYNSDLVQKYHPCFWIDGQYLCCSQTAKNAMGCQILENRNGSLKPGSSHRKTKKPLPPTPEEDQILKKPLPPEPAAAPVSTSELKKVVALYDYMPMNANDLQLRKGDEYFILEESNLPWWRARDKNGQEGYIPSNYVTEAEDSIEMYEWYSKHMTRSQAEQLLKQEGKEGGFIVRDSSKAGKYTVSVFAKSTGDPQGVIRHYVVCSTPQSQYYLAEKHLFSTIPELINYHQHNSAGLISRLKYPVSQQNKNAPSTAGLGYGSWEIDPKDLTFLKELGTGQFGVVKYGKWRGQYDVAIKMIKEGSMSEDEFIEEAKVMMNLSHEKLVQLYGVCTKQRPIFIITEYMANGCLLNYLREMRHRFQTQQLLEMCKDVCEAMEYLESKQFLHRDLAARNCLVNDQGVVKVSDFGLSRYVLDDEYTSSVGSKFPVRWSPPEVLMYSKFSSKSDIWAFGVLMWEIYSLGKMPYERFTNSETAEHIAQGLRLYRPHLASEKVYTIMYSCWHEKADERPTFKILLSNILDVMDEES
UniProt Q13555, sequence (Q13555 whole entry, looked up): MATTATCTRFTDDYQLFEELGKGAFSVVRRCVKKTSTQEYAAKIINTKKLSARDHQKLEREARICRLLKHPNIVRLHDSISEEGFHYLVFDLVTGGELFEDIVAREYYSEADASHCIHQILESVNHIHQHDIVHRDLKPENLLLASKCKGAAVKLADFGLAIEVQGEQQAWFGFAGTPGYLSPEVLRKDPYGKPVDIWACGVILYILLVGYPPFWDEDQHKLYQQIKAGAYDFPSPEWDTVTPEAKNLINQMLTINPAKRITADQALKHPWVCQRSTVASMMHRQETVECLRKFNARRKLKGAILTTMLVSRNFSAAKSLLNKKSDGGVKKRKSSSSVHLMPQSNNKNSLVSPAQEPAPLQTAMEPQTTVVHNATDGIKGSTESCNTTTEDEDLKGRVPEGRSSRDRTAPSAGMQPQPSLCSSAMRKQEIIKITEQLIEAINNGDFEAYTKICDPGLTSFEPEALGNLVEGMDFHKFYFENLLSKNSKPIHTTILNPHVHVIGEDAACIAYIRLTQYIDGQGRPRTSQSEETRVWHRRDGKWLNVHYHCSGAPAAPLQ
UniProt Q9H0Y0, sequence (Q9H0Y0 whole entry, looked up): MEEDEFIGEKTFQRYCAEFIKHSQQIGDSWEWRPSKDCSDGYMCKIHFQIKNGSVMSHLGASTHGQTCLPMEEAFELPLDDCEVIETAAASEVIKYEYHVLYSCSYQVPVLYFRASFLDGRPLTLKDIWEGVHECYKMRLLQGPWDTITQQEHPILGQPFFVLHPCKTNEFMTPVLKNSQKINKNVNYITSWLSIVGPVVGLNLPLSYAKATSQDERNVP

Target	log2 fold change
CEP128 (UniProt Q6ZU80)	-0.023
C12orf45 (UniProt Q8N5I9)	-0.007
ATXN2 (UniProt Q99700)	0.075
CBX5 (UniProt P45973)	-0.038
BSDC1 (UniProt Q9NW68)	0.021
ATG10 (UniProt Q9H0Y0)	-0.057
CEP76 (UniProt Q8TAP6)	-0.043
C16orf70 (UniProt Q9BSU1)	-0.071
CARD11 (UniProt Q9BXL7)	0
CCT6A (UniProt P40227)	-0.01
BUB1B isoform 3 (UniProt O60566)	0.027
BTK isoform 2 (UniProt Q06187)	0.012
CAMK2G isoform 8 (UniProt Q13555)	-0.053
CEPT1 (UniProt Q9Y6K0)	0.062

compound: Cc1sc2c(c1C)C(c1ccc(Cl)cc1)=N[C@@H](CC(=O)OC(C)(C)C)c1nnc(C)n1-2; assay: as above
Outline: as §1

Target	log2 fold change
C3orf33 (UniProt Q6P1S2)	-0.03
BPHL (UniProt Q86WA6)	0.158
CDK16 isoform 2 (UniProt Q00536)	-0.011
CAMK2B (UniProt Q13554)	-0.056
CCP110 (UniProt O43303)	-0.143
CAMLG (UniProt P49069)	0.05
AUH (UniProt Q13825)	-0.112
CDCA8 (UniProt Q53HL2)	-0.048
CDC42EP4 (UniProt Q9H3Q1)	0.004
CDK5RAP2 (UniProt Q96SN8)	-0.026
CDK5RAP3 isoform 4 (UniProt Q96JB5)	-0.01
CCDC32 isoform 2 (UniProt Q9BV29)	0.015
CCDC85B (UniProt Q15834)	-0.04
BCAR1 isoform 6 (UniProt P56945)	-0.043
ATP6V1B1 (UniProt P15313)	-0.023
CANX isoform 2 (UniProt P27824)	-0.027
CDK17 isoform 2 (UniProt Q00537)	0.072
CDC123 (UniProt O75794)	0.073

Target	log2 fold change
BLM (UniProt P54132)	-0.002
ATAD3B (UniProt Q5T9A4)	0.047
BAG4 (UniProt O95429)	0.03
CASC4 (UniProt Q6P4E1)	-0.015
CEP128 (UniProt Q6ZU80)	-0.125
C12orf45 (UniProt Q8N5I9)	-0.008
ATXN2 (UniProt Q99700)	-0.02
CBX5 (UniProt P45973)	0.031
BSDC1 (UniProt Q9NW68)	-0.004
ATG10 (UniProt Q9H0Y0)	0.047
CEP76 (UniProt Q8TAP6)	0.002
C16orf70 (UniProt Q9BSU1)	0.033
CARD11 (UniProt Q9BXL7)	-0.084
CCT6A (UniProt P40227)	0.004
BUB1B isoform 3 (UniProt O60566)	-0.003
BTK isoform 2 (UniProt Q06187)	-0.002
CAMK2G isoform 8 (UniProt Q13555)	-0.007
CEPT1 (UniProt Q9Y6K0)	-0.054
